Assay results published in the supplement of paper PMC8728848.
This is one part of a sample in which the strongest signals are shown more often than they occur.

How the values were obtained:
Test in all cases: glycan array binding signal (z-score within array); higher = stronger binding
Conditions in all cases: glycan notation: IUPAC condensed, linker removed
[1] = target: Fuc(a1-2)Gal(b1-3)GalNAc(b1-3)Gal(a1-4)Gal(b1-4)Glc
Summary of the method: (§1)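 From the Consortium for Functional Glycomics database, 3228 arrays were curated, keeping only those whose protein sequence was available. Binding is given as a within-array Z-score averaged across arrays sharing a protein sequence and across linkers. Negative Z-scores can be read as non-binding.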

[2] = target: Fuc(a1-2)Gal(b1-3)GlcNAc(b1-3)[Gal(b1-4)GlcNAc(b1-6)]Gal(b1-4)Glc
Summary of the method: as §1

[3] = target: Fuc(a1-2)Gal(b1-4)GlcNAc(b1-2)Man
Summary of the method: as §1

[4] = target: Fuc(a1-2)Gal(b1-4)[Fuc(a1-3)]GlcNAc(b1-2)[Fuc(a1-2)Gal(b1-4)[Fuc(a1-3)]GlcNAc(b1-4)]Man(a1-3)[Fuc(a1-2)Gal(b1-4)[Fuc(a1-3)]GlcNAc(b1-2)Man(a1-6)]Man(b1-4)GlcNAc(b1-4)GlcNAc
Summary of the method: as §1

[5] = target: Fuc(a1-2)Gal(b1-4)[Fuc(a1-3)]GlcNAc(b1-3)[Neu5Ac(a2-6)Gal(b1-4)GlcNAc(b1-6)]Gal(b1-4)Glc
Summary of the method: as §1

[6] = target: Fuc(a1-2)Gal6S(b1-3)GlcNAc6S
Summary of the method: as §1

[7] = target: Fuc(a1-2)[Gal(a1-3)]Gal(b1-3)GlcNAc(b1-2)Man(a1-3)[Fuc(a1-2)[Gal(a1-3)]Gal(b1-3)GlcNAc(b1-2)Man(a1-6)]Man(b1-4)GlcNAc(b1-4)GlcNAc
Summary of the method: as §1

[8] = target: Fuc(a1-2)[Gal(a1-3)]Gal(b1-4)GlcNAc(b1-2)Man
Summary of the method: as §1

[9] = target: Fuc(a1-2)[GalNAc(a1-3)]Gal(b1-3)GlcNAc(b1-6)GalNAc
Summary of the method: as §1

[10] = target: Fuc(a1-2)[GalNAc(b1-3)]Gal
Summary of the method: as §1

[11] = target: Fuc(a1-3)[Gal(b1-4)]GlcNAc(b1-2)Man
Summary of the method: as §1

[12] = target: Fuc(a1-3)[Gal(b1-4)]GlcNAc(b1-6)GalNAc
Summary of the method: as §1

[13] = target: Gal(a1-2)Gal
Summary of the method: as §1

[14] = target: Gal(a1-3)Gal(b1-3)GlcNAc
Summary of the method: as §1

[15] = target: Gal(a1-4)Gal(b1-4)GlcNAc
Summary of the method: as §1

[16] = target: Gal(b1-3)GalNAc(b1-4)Gal(b1-4)Glc
Summary of the method: as §1

[17] = target: Gal(b1-3)GalNAc(b1-4)[Neu5Ac(a2-3)]Gal(b1-4)Glc
Summary of the method: as §1

[18] = target: Gal(b1-3)GlcNAc(b1-2)Man(a1-3)[Gal(b1-3)GlcNAc(b1-2)Man(a1-6)]Man(b1-4)GlcNAc(b1-4)[Fuc(a1-6)]GlcNAc
Summary of the method: as §1

[19] = target: Gal(b1-3)GlcNAc(b1-6)[Gal(b1-3)]GalNAc
Summary of the method: as §1

[20] = target: Gal(b1-3)GlcNAc6S
Summary of the method: as §1

[21] = target: Gal(b1-4)GlcNAc(b1-2)Man(a1-3)Man(b1-4)GlcNAc(b1-4)GlcNAc
Summary of the method: as §1

[22] = target: Gal(b1-4)GlcNAc(b1-3)Gal(b1-4)GlcNAc(b1-3)Gal(b1-4)GlcNAc(b1-2)[Gal(b1-4)GlcNAc(b1-3)Gal(b1-4)GlcNAc(b1-3)Gal(b1-4)GlcNAc(b1-6)]Man(a1-6)[Gal(b1-4)GlcNAc(b1-3)Gal(b1-4)GlcNAc(b1-3)Gal(b1-4)GlcNAc(b1-2)Man(a1-3)]Man(b1-4)GlcNAc(b1-4)[Fuc(a1-6)]GlcNAc
Summary of the method: as §1

[23] = target: Gal(b1-4)GlcNAc(b1-3)Gal(b1-4)GlcNAc(b1-3)Gal(b1-4)GlcNAc(b1-3)Gal(b1-4)GlcNAc(b1-3)Gal(b1-4)GlcNAc(b1-2)Man(a1-3)[Gal(b1-4)GlcNAc(b1-3)Gal(b1-4)GlcNAc(b1-3)Gal(b1-4)GlcNAc(b1-3)Gal(b1-4)GlcNAc(b1-3)Gal(b1-4)GlcNAc(b1-2)Man(a1-6)]Man(b1-4)GlcNAc(b1-4)GlcNAc
Summary of the method: as §1

[24] = target: Gal(b1-4)GlcNAc(b1-3)Gal(b1-4)GlcNAc(b1-3)Gal(b1-4)GlcNAc(b1-3)Gal(b1-4)GlcNAc(b1-3)Gal(b1-4)GlcNAc(b1-3)Gal(b1-4)GlcNAc(b1-2)Man(a1-3)[Gal(b1-4)GlcNAc(b1-3)Gal(b1-4)GlcNAc(b1-3)Gal(b1-4)GlcNAc(b1-3)Gal(b1-4)GlcNAc(b1-3)Gal(b1-4)GlcNAc(b1-3)Gal(b1-4)GlcNAc(b1-2)Man(a1-6)]Man(b1-4)GlcNAc(b1-4)GlcNAc
Summary of the method: as §1

[25] = target: Gal(b1-4)GlcNAc(b1-3)Gal(b1-4)GlcNAc(b1-3)[Gal(b1-4)GlcNAc(b1-3)Gal(b1-4)GlcNAc(b1-6)]GalNAc
Summary of the method: as §1

[26] = target: Gal(b1-4)GlcNAc(b1-3)[Fuc(a1-3)GlcNAc(b1-6)]Gal(b1-4)Glc
Summary of the method: as §1

[27] = target: Gal(b1-4)GlcNAc(b1-6)[Gal(b1-4)GlcNAc(b1-3)]GalNAc
Summary of the method: as §1

[28] = target: Gal3S(b1-4)Glc
Summary of the method: as §1

[29] = target: Gal3S(b1-4)[Fuc(a1-3)]Glc6S
Summary of the method: as §1

[30] = target: Gal6S(b1-4)GlcNAc
Summary of the method: as §1

B1: GS7807F-bth-514-18-514 (Bacteroides thetaiotaomicron) (protein)
chain: AGSCTGNFEEYNTNQFQIHEADPSTLMKSMIETIVNIQQNDSQMMDQMVGQLGGYLTCANVWSGTNFGTFNQSDAWNAGPWNTNFEKIYGNFFQIQEATNESGHYYAFARMIRAITMLRVADCYGPMPYSQVKKGNFYVAYDTEEQVYKNIMEDFASAANVLYNYYKDTNGNAPLASNDPVFSGNYANWARLANSMRLRVAIRISTAYPEMAKENAEAAASHEAGLIEANNDNAMMDCGSQTNPYQLAAVSWGDLRVNANIVDYMNGYGDPRMSKYFNHSTFTGHTQEYVGMRSGEDGFAKSDVAGYSIPAITGTSKLLVFCAAETAFLRAEGKLKNWSVGNKSAKEYYEEGIKLSMEQYGTTMPDNYLTNTEKPTVSHNNDPRGHAYTISNTVAVAWNDNNEEENLQRIITQKWIANYPLGLEAWAEYRRTGYPELYPCIDNLSPSGVDSKRGMRRLRFPYTEVQNNHSNYQQGVSYLKNGGPDNEATDLSWGKTN
glycan array binding signal (z-score) [1]: -0.883 | glycan array binding signal (z-score) [2]: -0.372 | glycan array binding signal (z-score) [3]: -0.353 | glycan array binding signal (z-score) [4]: -0.286 | glycan array binding signal (z-score) [5]: -0.798 | glycan array binding signal (z-score) [6]: -0.358 | glycan array binding signal (z-score) [7]: 0.454 | glycan array binding signal (z-score) [8]: -0.295 | glycan array binding signal (z-score) [9]: -0.854 | glycan array binding signal (z-score) [10]: 3.2 | glycan array binding signal (z-score) [11]: -0.562 | glycan array binding signal (z-score) [12]: -0.328 | glycan array binding signal (z-score) [13]: -0.45 | glycan array binding signal (z-score) [14]: 0.018 | glycan array binding signal (z-score) [15]: 0.384 | glycan array binding signal (z-score) [16]: 0.212 | glycan array binding signal (z-score) [17]: 3.23 | glycan array binding signal (z-score) [18]: 0.491 | glycan array binding signal (z-score) [19]: 1.38 | glycan array binding signal (z-score) [20]: 2.12 | glycan array binding signal (z-score) [21]: 0.202 | glycan array binding signal (z-score) [22]: 3.25 | glycan array binding signal (z-score) [23]: 4.26 | glycan array binding signal (z-score) [24]: 3.26 | glycan array binding signal (z-score) [25]: 3.96 | glycan array binding signal (z-score) [26]: 1.53 | glycan array binding signal (z-score) [27]: 0.25 | glycan array binding signal (z-score) [28]: 0.164 | glycan array binding signal (z-score) [29]: 3.48 | glycan array binding signal (z-score) [30]: 0.547
